Test [1] concerns the target human Peroxisome Proliferator-activated Receptor delta (PPARd), PPARD (gene 5467) (UniProt Q03181). The experiment in a line: ATG_PPARd_TRANS: Attagene TRANS-FACTORIAL HepG2 Assay for human Peroxisome Proliferator-activated Receptor delta (PPARd) (AID 2283002). The procedure, abridged:
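Cell-based TRANS reporter: HepG2, transient MRTU transfection, 24 h exposure. Readout = reporter mRNA (RT-PCR/CE, 6-FAM). Gain-of-signal fit vs DMSO control.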

Read-out in test [2]: Intercellular Adhesion Molecule 1 (ICAM1), ICAM1 (gene 3383)
The test can be described thus: BSK_3C_ICAM1: BioMAP Diversity Plus: 3C Assay for Intercellular Adhesion Molecule 1 (ICAM1) Biomarker Activity (AID 2283003; active = hit-call score of the fitted dose curve at least 0.9, where 1 is the maximum; inactive = score below 0.9). The note with it: primary human endothelial cells (HUVEC); actives raise or lower the signal. Put shortly: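 HUVEC primary cells stimulated under 3C conditions; ICAM1 measured by ELISA 24 h after compound dosing. Curves fitted bidirectionally against the DMSO baseline. Overt cytotoxicity checked by SRB staining of parallel cultures.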

For test [3], the target named is human Retinoic Acid Receptor beta (RARb), RARB (gene 5915) (UniProt P10826). The experiment in a line: ATG_RARb_TRANS: Attagene TRANS-FACTORIAL HepG2 Assay for human Retinoic Acid Receptor beta (AID 2283004). The procedure, abridged:
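HepG2 cells transiently transfected with multiplexed GAL4-UAS reporter units expressing chimeric NR–Gal4 fusions; 24 h compound exposure. Reporter mRNA quantified by RT-PCR, 6-FAM labelling, HpaI digestion and capillary electrophoresis; gain-of-signal fitted against DMSO baseline.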

The target of test [4] is Retinoic acid receptor alpha (Homo sapiens) (UniProt P10276). The test can be described thus: ATG_RARa_TRANS: Attagene TRANS-FACTORIAL HepG2 Assay for human Retinoic Acid Receptor alpha (RARa) (AID 2283005). Put shortly: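 Reporter transcripts, measured by RT-PCR with fluorescent labeling and capillary electrophoresis after 24 h dosing, reflect activity of an exogenous human RARa–GAL4 fusion in transiently transfected HepG2. Fitted for increase relative to DMSO.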

Test [5] is described as follows: BSK_3C_Proliferation: Cell Proliferation Assessment in the BioMAP Diversity Plus: 3C Assay (AID 2283006; active = hit-call score of the fitted dose curve at least 0.9, where 1 is the maximum; inactive = score below 0.9;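 for AC50: potency may reflect either rise or fall in cell number versus DMSO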). The note with it: primary human endothelial cells (HUVEC). The procedure, abridged:
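Subconfluent HUVEC (3C system) cultured with chemical; relative cell number read at 48 h by sulforhodamine B total-protein staining (0.1% SRB after 10% TCA fixation, 560 nm). Bidirectional fit relative to DMSO.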

Test [6] deals with Peroxisome proliferator-activated receptor gamma (Homo sapiens) (UniProt P37231). The test can be described thus: ATG_PPARg_TRANS: Attagene TRANS-FACTORIAL HepG2 Assay for human Peroxisome Proliferator-activated Receptor-gamma (PPARg) (AID 2283007). Put shortly: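 Twenty-four hours after chemical dosing of transiently transfected HepG2 cells, isolated RNA was converted to cDNA, reporter sequences amplified and 6-FAM-labelled, then HpaI-digested and analysed by capillary electrophoresis. Signal increase against DMSO was fitted.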

Test [7] has as its target Nuclear receptor subfamily 1 group I member 2 (Homo sapiens) (UniProt O75469). The experiment in a line: ATG_PXR_TRANS: Attagene TRANS-FACTORIAL HepG2 Assay for human Pregnane X Receptor (PXR) (AID 2283008). The procedure, abridged:
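Fluorescence intensity of FAM-labelled, HpaI-digested reporter amplicons, separated by capillary electrophoresis, quantifies induction. HepG2 cells with PXR-Gal4 trans-reporter system were exposed 24 h; DMSO defines baseline.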

Test [8] deals with Retinoic acid receptor RXR-alpha (Homo sapiens) (UniProt P19793). The experiment in a line: ATG_RXRa_TRANS: Attagene TRANS-FACTORIAL HepG2 Assay for human Retinoid X Receptor alpha (RXRa) (AID 2283012). Put shortly: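 HepG2 cells transiently transfected with GAL4-UAS reporter units and chimeric RXRa-Gal4 protein, treated 24 h. Reporter mRNA measured by RT-PCR, fluorescent labelling, HpaI digestion and capillary electrophoresis. Induction fitted against DMSO.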

Test [9] deals with human Thyroid Receptor alpha (THRa1), THRA (gene 7067) (UniProt P10827). The test can be described thus: ATG_THRa1_TRANS: Attagene TRANS-FACTORIAL HepG2 Assay for human Thyroid Receptor alpha (THRa1) (AID 2283014). The procedure, abridged: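 HepG2 cells transiently transfected with multiplexed GAL4-UAS reporter units for exogenous chimeric THRa1-Gal4; reporter mRNA measured 24 h after dosing by RT-PCR, 6-FAM labelling, HpaI digestion and capillary electrophoresis. Gain-of-signal fitted versus DMSO baseline.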

Read-out in test [10]: E-selectin (Homo sapiens) (UniProt P16581)
The experiment in a line: BSK_3C_Eselectin: BioMAP Diversity Plus: 3C Assay for Eselectin Biomarker Activity (AID 2283015; active = hit-call score of the fitted dose curve at least 0.9, where 1 is the maximum; inactive = score below 0.9;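 for outcome: cell surface E-selectin protein quantified by ELISA 24 h after dosing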). The note with it: primary human endothelial cells (HUVEC); actives raise or lower the signal. The procedure, abridged: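 Primary human umbilical vein endothelial cells (3C system) were dosed with chemical and cell-surface E-selectin measured by ELISA 24 h later. Bidirectional curve fitting used DMSO as negative control and baseline.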

Read-out in test [11]: Interleukin-1 alpha (IL1a), IL1A (gene 3552)
The test can be described thus: BSK_BE3C_IL1a: BioMAP Diversity Plus: BE3C Assay for Interleukin-1 alpha (IL1a) Biomarker Activity (AID 2283016; active = hit-call score of the fitted dose curve at least 0.9, where 1 is the maximum; inactive = score below 0.9). The note with it: primary human bronchial epithelial cells; actives raise or lower the signal. The procedure, abridged: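 Human primary bronchial epithelial cells, 24 h chemical exposure; IL-1a quantified by ELISA, fitted bidirectionally against DMSO. Cytotoxicity assessed in parallel by SRB total-protein staining at the time of measurement.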

Read-out in test [12]: Monocyte Chemoattractant Protein-1 (MCP1), CCL2 (gene 6347)
The test can be described thus: BSK_3C_MCP1: BioMAP Diversity Plus: 3C Assay for Monocyte Chemoattractant Protein-1 (MCP1) Biomarker Activity (AID 2283017; active = hit-call score of the fitted dose curve at least 0.9, where 1 is the maximum; inactive = score below 0.9). The note with it: primary human endothelial cells (HUVEC); actives raise or lower the signal. Put shortly:
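Primary human umbilical vein endothelial cells (3C system) were exposed to test chemical for 24 h, after which MCP-1 was quantified by ELISA. Activity was fitted bidirectionally against DMSO as negative control and baseline.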

Read-out in test [13]: Monocyte Chemoattractant Protein-1 (MCP1), CCL2 (gene 6347)
The test can be described thus: BSK_4H_MCP1: BioMAP Diversity Plus: 4H Assay for Monocyte Chemoattractant Protein-1 (MCP1) Biomarker Activity (AID 2283018; active = hit-call score of the fitted dose curve at least 0.9, where 1 is the maximum; inactive = score below 0.9). The note with it: primary human endothelial cells (HUVEC); actives raise or lower the signal. The procedure, abridged:
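Human umbilical vein endothelial cells (4H system) exposed to chemicals for 24 h in 96-well format. MCP-1 measured by ELISA; bidirectional fitting against DMSO, with SRB total-protein staining in parallel cultures for cytotoxicity.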

Read-out in test [14]: Human Leukocyte Antigen - DR isotype (HLADR), HLA-DRA (gene 3122)
The test can be described thus: BSK_3C_HLADR: BioMAP Diversity Plus: 3C Assay for Human Leukocyte Antigen - DR isotype (HLADR) Biomarker Activity (AID 2283019; active = hit-call score of the fitted dose curve at least 0.9, where 1 is the maximum; inactive = score below 0.9;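 for outcome: ELISA of cell-surface HLA-DR on HUVEC 24 h after dosing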). The note with it: primary human endothelial cells (HUVEC); actives raise or lower the signal. Put shortly:
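Primary human umbilical vein endothelial cells (3C system) were dosed with compound and cell-surface HLA-DR was quantified by ELISA at 24 h. Activity was fitted bidirectionally against DMSO as negative control and baseline.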

Read-out in test [15]: Interleukin-8 (IL8), CXCL8 (gene 3576)
The test can be described thus: BSK_3C_IL8: BioMAP Diversity Plus: 3C Assay for Interleukin-8 (IL8) Biomarker Activity (AID 2283020; active = hit-call score of the fitted dose curve at least 0.9, where 1 is the maximum; inactive = score below 0.9). The note with it: primary human endothelial cells (HUVEC); actives raise or lower the signal. Put shortly: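 Primary human umbilical vein endothelial cells were dosed for 24 h. IL-8 was quantified by ELISA and fitted bidirectionally against DMSO. Cytotoxicity was assessed in parallel cultures by SRB staining at 560 nm.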

Read-out in test [16]: Monokine induced gamma interferon (MIG), CXCL9 (gene 4283)
The test can be described thus: BSK_3C_MIG: BioMAP Diversity Plus: 3C Assay for Monokine induced gamma interferon (MIG) Biomarker Activity (AID 2283021; active = hit-call score of the fitted dose curve at least 0.9, where 1 is the maximum; inactive = score below 0.9;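 for AC50: MIG protein level measured by immunoassay in the treated endothelial cultures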). The note with it: primary human endothelial cells (HUVEC); actives raise or lower the signal. Put shortly:
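HUVEC primary endothelial cultures dosed with chemical; MIG quantified by ELISA at 24 h. Data fitted bidirectionally against DMSO control, with parallel SRB total-protein staining for cytotoxicity.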

Test [17] addresses human Peroxisome Proliferator-activated Receptor alpha (PPARa), PPARA (gene 5465) (UniProt Q07869). The experiment in a line: ATG_PPARa_TRANS: Attagene TRANS-FACTORIAL HepG2 Assay for human Peroxisome Proliferator-activated Receptor alpha (PPARa) (AID 2283001). Put shortly: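 Read-out is fluorescence of reporter cDNA fragments resolved by capillary electrophoresis after RT-PCR. Human HepG2 liver cells carried transfected PPARa-Gal4 chimera and GAL4-UAS reporter units, treated 24 h; activity scored as increase over DMSO.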

Test [18] deals with human Retinoid X Receptor beta (RXRb), RXRB (gene 6257) (UniProt P28702). The experiment in a line: ATG_RXRb_TRANS: Attagene TRANS-FACTORIAL HepG2 Assay for human Retinoid X Receptor beta (RXRb) (AID 2283013). The procedure, abridged:
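HepG2 cells were transiently transfected with multiplexed GAL4-UAS reporters and a chimeric RXRb-Gal4 construct, then exposed for 24 h. Reporter mRNA was quantified by RT-PCR, FAM labeling, HpaI digestion and capillary electrophoresis; gain of signal was scored against DMSO.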

In test [19] the target is human RAR-related Orphan Receptor beta (RORb), RORB (gene 6096) (UniProt Q92753). The experiment in a line: ATG_RORb_TRANS: Attagene TRANS-FACTORIAL HepG2 Assay for human RAR-related Orphan Receptor beta (RORb) (AID 2283010). The procedure, abridged: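 HepG2 cells transiently transfected with GAL4-UAS reporter units expressing chimeric NR-Gal4 protein; reporter mRNA measured 24 h after dosing by RT-PCR, 6-FAM labelling and capillary electrophoresis. Gain-of-signal fitted relative to DMSO baseline.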

Test [20] concerns the target human RAR-related Orphan Receptor gamma (RORg), RORC (gene 6097) (UniProt P51449). The test can be described thus: ATG_RORg_TRANS: Attagene TRANS-FACTORIAL HepG2 Assay for human RAR-related Orphan Receptor gamma (RORg) (AID 2283011). The procedure, abridged: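 Readout: reporter transcript induction (RT-PCR, fluorescent primer extension, capillary electrophoresis) after 24 h compound exposure of transiently transfected HepG2 cells carrying a RORg-Gal4 chimera and GAL4-UAS reporters; DMSO served as baseline, with increasing signal fitted.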

The source of these data is PubChem BioAssay (EPA / NIEHS).

Structures are written as SMILES. Inconclusive results are not listed. Activity calls are given as the source filed them. Rule for the calls, unless noted: active = hit-call score of the fitted dose curve at least 0.9, where 1 is the maximum; inconclusive = response in the unintended direction; inactive = score below 0.9.

Sequence of human Thyroid Receptor alpha (THRa1), THRA (gene 7067) (P10827 whole entry, looked up, the tested form may be a part): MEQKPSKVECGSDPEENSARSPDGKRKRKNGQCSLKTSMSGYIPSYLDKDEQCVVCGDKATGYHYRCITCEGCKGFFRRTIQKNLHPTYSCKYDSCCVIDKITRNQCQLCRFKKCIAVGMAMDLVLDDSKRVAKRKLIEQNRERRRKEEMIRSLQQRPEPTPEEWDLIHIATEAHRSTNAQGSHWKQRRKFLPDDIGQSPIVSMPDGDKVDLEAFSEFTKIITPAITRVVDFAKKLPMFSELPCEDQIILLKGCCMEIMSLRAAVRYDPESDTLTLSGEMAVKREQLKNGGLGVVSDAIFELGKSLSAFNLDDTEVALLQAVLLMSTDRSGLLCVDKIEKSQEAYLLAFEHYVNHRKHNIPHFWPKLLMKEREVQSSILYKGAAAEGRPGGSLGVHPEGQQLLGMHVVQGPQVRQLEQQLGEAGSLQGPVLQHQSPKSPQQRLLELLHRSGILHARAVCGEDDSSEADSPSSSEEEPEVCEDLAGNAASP
Sequence of E-selectin (Homo sapiens) (P16581 whole entry, looked up): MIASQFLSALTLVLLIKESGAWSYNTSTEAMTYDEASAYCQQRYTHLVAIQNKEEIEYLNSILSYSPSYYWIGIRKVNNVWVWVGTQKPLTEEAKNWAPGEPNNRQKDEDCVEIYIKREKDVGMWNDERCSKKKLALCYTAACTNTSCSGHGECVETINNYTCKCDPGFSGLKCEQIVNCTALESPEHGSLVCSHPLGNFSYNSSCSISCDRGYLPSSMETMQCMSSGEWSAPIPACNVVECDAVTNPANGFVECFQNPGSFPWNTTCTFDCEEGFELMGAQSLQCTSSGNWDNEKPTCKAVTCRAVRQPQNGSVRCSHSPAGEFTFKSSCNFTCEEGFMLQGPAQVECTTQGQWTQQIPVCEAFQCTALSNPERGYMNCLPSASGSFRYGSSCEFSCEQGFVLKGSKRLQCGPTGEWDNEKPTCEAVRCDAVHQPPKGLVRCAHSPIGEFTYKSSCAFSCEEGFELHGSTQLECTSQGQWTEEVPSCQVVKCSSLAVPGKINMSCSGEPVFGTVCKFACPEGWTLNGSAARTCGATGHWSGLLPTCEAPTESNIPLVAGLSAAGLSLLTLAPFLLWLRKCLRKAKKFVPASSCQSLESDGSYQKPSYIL
Sequence of Nuclear receptor subfamily 1 group I member 2 (Homo sapiens) (O75469 whole entry, looked up, the tested form may be a part): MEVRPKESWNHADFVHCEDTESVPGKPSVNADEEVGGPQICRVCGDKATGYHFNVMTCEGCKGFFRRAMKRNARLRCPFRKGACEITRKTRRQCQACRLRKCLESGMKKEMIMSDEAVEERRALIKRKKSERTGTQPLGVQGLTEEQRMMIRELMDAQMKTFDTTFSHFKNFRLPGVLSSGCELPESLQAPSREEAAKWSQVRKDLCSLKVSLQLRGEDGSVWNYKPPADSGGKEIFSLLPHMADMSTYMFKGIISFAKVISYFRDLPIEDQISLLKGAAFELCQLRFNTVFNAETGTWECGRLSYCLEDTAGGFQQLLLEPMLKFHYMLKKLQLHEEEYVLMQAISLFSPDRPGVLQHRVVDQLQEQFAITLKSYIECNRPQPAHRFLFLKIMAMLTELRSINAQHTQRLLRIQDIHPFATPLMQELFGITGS
Sequence of human Retinoid X Receptor beta (RXRb), RXRB (gene 6257) (P28702 whole entry, looked up, the tested form may be a part): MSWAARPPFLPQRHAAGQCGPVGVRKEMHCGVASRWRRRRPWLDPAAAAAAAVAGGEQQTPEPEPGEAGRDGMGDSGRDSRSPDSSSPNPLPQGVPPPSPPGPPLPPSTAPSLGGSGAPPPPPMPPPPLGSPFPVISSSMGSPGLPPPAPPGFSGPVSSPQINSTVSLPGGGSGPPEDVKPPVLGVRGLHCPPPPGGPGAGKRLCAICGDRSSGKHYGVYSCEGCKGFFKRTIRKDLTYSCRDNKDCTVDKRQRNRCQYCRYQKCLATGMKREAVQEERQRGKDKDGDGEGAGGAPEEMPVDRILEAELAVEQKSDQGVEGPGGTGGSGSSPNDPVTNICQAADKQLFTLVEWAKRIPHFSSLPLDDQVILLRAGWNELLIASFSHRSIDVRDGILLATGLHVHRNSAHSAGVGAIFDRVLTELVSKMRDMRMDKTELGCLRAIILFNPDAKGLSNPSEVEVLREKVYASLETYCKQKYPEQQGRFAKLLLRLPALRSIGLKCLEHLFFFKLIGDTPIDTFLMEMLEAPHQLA
Sequence of human Retinoic Acid Receptor beta (RARb), RARB (gene 5915) (P10826 whole entry, looked up, the tested form may be a part): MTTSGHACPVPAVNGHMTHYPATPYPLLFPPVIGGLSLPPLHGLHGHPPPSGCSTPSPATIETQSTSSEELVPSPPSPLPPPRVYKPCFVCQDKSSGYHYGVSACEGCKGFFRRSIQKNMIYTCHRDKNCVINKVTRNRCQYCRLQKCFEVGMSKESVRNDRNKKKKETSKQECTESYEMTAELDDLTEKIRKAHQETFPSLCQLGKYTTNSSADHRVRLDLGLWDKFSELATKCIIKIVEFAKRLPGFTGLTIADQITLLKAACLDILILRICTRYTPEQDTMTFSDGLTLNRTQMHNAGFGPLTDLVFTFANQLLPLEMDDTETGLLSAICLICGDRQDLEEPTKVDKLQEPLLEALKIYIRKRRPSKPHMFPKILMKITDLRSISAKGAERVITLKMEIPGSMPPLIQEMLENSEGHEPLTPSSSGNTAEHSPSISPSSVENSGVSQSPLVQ
Sequence of Peroxisome proliferator-activated receptor gamma (Homo sapiens) (P37231 whole entry, looked up): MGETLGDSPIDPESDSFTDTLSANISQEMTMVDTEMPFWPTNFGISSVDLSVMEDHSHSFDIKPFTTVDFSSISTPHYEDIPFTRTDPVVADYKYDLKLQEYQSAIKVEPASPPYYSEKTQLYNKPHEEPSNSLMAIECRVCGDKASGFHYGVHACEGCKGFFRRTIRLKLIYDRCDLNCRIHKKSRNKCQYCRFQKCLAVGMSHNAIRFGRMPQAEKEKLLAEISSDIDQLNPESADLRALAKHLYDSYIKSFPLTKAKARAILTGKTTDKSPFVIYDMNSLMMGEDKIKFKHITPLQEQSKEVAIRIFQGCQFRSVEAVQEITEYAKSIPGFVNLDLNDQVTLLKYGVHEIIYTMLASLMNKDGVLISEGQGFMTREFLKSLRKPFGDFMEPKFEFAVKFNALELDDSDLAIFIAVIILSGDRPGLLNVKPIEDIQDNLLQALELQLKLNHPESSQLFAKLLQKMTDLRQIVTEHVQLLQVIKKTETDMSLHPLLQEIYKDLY
Sequence of human Peroxisome Proliferator-activated Receptor delta (PPARd), PPARD (gene 5467) (Q03181 whole entry, looked up): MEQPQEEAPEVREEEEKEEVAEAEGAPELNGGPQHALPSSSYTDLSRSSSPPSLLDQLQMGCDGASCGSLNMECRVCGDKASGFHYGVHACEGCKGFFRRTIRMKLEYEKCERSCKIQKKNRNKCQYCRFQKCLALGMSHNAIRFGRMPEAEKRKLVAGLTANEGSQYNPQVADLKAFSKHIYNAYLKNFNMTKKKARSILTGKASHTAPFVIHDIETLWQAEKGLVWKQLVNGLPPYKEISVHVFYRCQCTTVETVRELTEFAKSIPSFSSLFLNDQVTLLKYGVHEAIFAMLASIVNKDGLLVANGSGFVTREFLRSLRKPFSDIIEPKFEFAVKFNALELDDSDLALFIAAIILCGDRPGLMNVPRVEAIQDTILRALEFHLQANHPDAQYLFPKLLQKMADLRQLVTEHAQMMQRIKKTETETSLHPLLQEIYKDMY
Sequence of Retinoic acid receptor RXR-alpha (Homo sapiens) (P19793 whole entry, looked up, the tested form may be a part): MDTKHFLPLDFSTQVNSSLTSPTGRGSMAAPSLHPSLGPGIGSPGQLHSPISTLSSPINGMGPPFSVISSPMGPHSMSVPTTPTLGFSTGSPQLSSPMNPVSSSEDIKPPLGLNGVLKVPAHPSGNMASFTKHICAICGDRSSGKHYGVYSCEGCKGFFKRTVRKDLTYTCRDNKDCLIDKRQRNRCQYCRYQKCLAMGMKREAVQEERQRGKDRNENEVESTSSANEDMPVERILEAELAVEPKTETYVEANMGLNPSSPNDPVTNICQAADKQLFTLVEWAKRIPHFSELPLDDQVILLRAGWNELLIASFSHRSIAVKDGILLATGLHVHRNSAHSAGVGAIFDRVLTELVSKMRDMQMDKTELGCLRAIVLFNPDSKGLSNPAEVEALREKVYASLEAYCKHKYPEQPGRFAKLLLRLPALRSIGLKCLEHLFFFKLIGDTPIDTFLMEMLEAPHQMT
Sequence of Retinoic acid receptor alpha (Homo sapiens) (P10276 whole entry, looked up, the tested form may be a part): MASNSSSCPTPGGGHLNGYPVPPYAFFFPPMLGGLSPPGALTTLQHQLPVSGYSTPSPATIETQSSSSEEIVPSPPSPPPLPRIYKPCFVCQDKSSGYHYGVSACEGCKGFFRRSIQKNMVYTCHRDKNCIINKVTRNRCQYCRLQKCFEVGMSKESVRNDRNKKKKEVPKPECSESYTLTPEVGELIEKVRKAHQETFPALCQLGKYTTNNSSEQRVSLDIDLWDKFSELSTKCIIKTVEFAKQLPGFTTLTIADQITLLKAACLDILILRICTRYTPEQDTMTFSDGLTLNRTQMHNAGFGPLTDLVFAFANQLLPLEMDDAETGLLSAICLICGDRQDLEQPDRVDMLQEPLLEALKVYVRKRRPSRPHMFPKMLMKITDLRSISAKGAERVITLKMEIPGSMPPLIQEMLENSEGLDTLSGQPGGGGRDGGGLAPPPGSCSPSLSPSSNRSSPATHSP
Sequence of human RAR-related Orphan Receptor beta (RORb), RORB (gene 6096) (Q92753 whole entry, looked up, the tested form may be a part): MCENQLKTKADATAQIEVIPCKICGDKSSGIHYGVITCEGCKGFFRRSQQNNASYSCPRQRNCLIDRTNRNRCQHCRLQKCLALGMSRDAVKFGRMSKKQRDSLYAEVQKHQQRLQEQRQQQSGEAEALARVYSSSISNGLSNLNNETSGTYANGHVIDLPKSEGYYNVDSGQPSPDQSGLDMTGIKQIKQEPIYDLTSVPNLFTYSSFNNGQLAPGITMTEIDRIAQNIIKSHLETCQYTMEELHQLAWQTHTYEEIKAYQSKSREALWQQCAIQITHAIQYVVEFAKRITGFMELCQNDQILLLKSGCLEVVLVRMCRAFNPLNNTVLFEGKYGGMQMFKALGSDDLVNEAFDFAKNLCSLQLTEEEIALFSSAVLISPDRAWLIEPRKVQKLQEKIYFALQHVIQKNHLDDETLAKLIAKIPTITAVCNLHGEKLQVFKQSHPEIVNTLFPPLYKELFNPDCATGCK

`Cc1oc2c(NC(=O)c3c(Cl)cccc3Cl)cccc2c1C(C)(C)O`: the molecule was called inactive in test [1], in test [2], in test [3], in test [4], in [8] and in test [9]. Also, the result in [12], in test [13], in test [15] and in [16] was inactive. Moreover, the AC50 was 21.4 µM (active) in [5]; 3.28 µM (active) in test [6]; 204 nM (active) in test [7]; 13 µM (active) in [10]; 23.6 µM (active) in [11]; 21.8 µM (active) in test [14].
`CC1(C)NC(=O)N(c2ccc([N+](=O)[O-])c(C(F)(F)F)c2)C1=O`: the result in [17], in test [2], in [5], in test [6], in test [18] and in [9] was inactive. Moreover, the outcome in [10], in test [11], in [12], in [13], in test [14] and in [15] was inactive. Besides, in test [16], the outcome was inactive.
With `C[C@]12CC[C@@H]3c4ccc(O)cc4CC[C@H]3[C@@H]1CC[C@H]2O`, the result in test [1], in [2], in test [3], in test [4], in [6] and in [19] was inactive. Moreover, the result in test [20], in test [8], in test [18], in [9], in [11] and in test [13] was inactive. In addition, the result in [16] was inactive. In addition, the AC50 in test [5] is 9.12 µM (active); in test [7], 4.02 µM (active) [middle of 4 runs]; in [10] it was 8.58 µM (active); in [12], 14.3 µM (active); in test [14], 21.3 µM (active); in test [15] it was 13 µM (active).
With `CCN(Cc1cccc(S(=O)(=O)O)c1)c1ccc(C(=C2C=CC(=[N+](CC)Cc3cccc(S(=O)(=O)O)c3)C=C2)c2ccccc2S(=O)(=O)[O-])cc1`, the call in test [1], in test [2], in test [5], in [6], in test [7] and in [19] was inactive. Further, the call in test [9], in [10], in test [11], in test [12], in [13] and in test [14] was inactive. For the same molecule, the outcome in test [15] and in test [16] was inactive.
`CN1C(=O)N(c2ccccc2Br)Cc2cnc(Nc3ccc4c(c3)OCC(CO)O4)nc21` (stereo not drawn): the AC50 in [2] is 28.1 µM (active); in test [5], 2.28 µM (active); in test [10] it was 15.2 µM (active); in [11], 2.57 µM (active); in [12], 14.7 µM (active); in test [13] it was 2.11 µM (active). In addition, the results for the concentration at half-maximal activity (AC50) in [14], in [15] and in test [16] were 9 µM (active), 12.2 µM (active) and 25.3 µM (active), respectively. Moreover, the call in test [6] and in [7] was inactive.

In general, AC50 refers to the concentration giving half of the maximal activity seen.
